ERa SRC1 pot: enhances coactivator binding to human estrogen receptor alpha; P03372; TR-FRET ERalpha-LBD/SRC-Cy5 coactivator binding, 2 h; 100 = basal binding, no effect; coactivator binding (% of control), % at 25.6 µM; 1.3% of 86,000 active; AID 639; in the data active = activity above about 200%;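 note: binding measured in presence of low estradiol as agonist stimulus; 0% = peptide alone without receptor and 100% = receptor with peptide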
Target sequence (P03372 whole entry, looked up, the tested form may be a part): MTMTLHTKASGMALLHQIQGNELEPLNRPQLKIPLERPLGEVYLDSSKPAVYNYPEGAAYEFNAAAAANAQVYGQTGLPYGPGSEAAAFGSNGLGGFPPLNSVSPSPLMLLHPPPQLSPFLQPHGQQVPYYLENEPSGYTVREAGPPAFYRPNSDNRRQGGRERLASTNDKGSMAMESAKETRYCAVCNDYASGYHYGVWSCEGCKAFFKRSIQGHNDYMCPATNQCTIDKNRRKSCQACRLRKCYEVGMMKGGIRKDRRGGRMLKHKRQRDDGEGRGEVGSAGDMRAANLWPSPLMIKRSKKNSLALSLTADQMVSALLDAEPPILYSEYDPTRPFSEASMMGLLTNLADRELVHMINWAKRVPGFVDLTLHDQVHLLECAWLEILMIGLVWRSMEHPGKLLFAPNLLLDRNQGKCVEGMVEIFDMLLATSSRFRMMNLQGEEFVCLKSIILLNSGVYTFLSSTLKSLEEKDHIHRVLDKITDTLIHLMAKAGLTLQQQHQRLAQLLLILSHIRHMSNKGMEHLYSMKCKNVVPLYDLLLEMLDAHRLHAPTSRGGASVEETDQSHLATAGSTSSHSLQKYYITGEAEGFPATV
MRP1 act: MRP-1 activation; 0.61% of 140,000 active; AID 799; viability increase, % at 10 µM; H69AR cells + doxorubicin, viability rescue, CellTiter-Glo;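 active = viability gain under doxorubicin at or above a set limit, the compound median plus 3 SD, cut at about 4.7% in these data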;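 note: MRP-1 overexpressing cells given doxorubicin 25 µM after compound pretreatment; 18-22 h compound pretreatment then 72 h with doxorubicin before readout; 0% = doxorubicin-only wells and 100% = vehicle-treated cells without doxorubicin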
ERa coact inh: blocks coactivator binding to human estrogen receptor alpha | P03372 | inhibition, % at 25.6 µM | AID 629 | 1.7% of 86,000 active | TR-FRET ER-alpha LBD / SRC-1 peptide, estradiol-bound; in the data active = inhibition above about 50%;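 note: 0% = receptor plus peptide control and 100% = peptide only without receptor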
ERb SRC1 inh: blocks coactivator binding to human estrogen receptor beta; TR-FRET ER-beta LBD / SRC1-Cy5 peptide binding; receptor agonist-loaded with 1 µM estradiol; inhibition, % at 25.6 µM; 1.3% of 86,000 active;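 active = compounds whose percent inhibition of the receptor-coactivator binding signal exceeds about 50% in the single-dose screen, limit read from the data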;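 note: 0% = receptor plus peptide wells without compound and 100% = peptide-only wells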
MRP resist rev: MRP-mediated drug resistance reversal; differential viability (reversal), % at 10 µM; H69AR cells + 2 uM doxorubicin, CellTiter-Glo, 72 h; 0.04% of 85,000 active; AID 602;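 active = viability drop by adding the cancer drug above about 55%, with treated viability meeting a 40% cutoff, limit read from the data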;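 note: viability without doxorubicin minus viability with 2 µM doxorubicin for each compound; larger differential means the compound sensitizes cells more to doxorubicin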
* marks the source's active call; other numbers are inactive results; [ ] = dose if it differs, or a comment. Hits are enriched below; roughly 2.7% of the tested compounds scored in any of these assays.

For COC(=O)C1CCN(C(=O)Cc2ccc(Br)cc2)CC1 the results were ERa SRC1 pot 50, MRP1 act 0, ERa coact inh 55*[fluorescence artefact?], ERb SRC1 inh 66*[fluorescence artefact?] and MRP resist rev 4.
O=C(Nc1ccc2oc(-c3cccc(F)c3)nc2c1)c1ccccc1F was read as ERa SRC1 pot 223*[fluorescence artefact?], MRP1 act -3, ERa coact inh 11, ERb SRC1 inh 7 and MRP resist rev 3.
`COCCCNC(=O)CS(=O)(=O)Cc1nc(-c2ccccc2C)oc1C` gave MRP1 act -3.
Screening CS(=O)c1ccccc1-c1nc(-c2cc(C(F)(F)F)cc(C(F)(F)F)c2)no1 (centres undefined) returned MRP1 act -2.
`CSc1nc2ccc3nc(NC(=O)c4ccc(C)cc4)sc3c2s1` gave MRP1 act 0.
`CCCCCOc1ccc(Br)cc1/C(C)=N/NC1=NCCN1` gave ERa SRC1 pot 21, MRP1 act -7, ERa coact inh 66*[fluorescence artefact?], ERb SRC1 inh 18 and MRP resist rev 1.
For CCOC(=O)COn1c(=O)c(=O)n(OC)c2ccccc21 the results were ERa SRC1 pot 101, MRP1 act 0, ERa coact inh 14, ERb SRC1 inh 18 and MRP resist rev 13.
Cc1cc(=O)oc(C)c1C(=O)Nc1ccc(Cl)cn1 was read as ERa SRC1 pot 98, MRP1 act -2, ERa coact inh -13, ERb SRC1 inh -13 and MRP resist rev -31.
CC(=O)Nc1ccc(Oc2nc(C)cc(C)n2)cc1 was read as ERa SRC1 pot 120, MRP1 act 0, ERa coact inh -5, ERb SRC1 inh -6 and MRP resist rev 15.
Screening CCOc1ccccc1N1CCN(C(=O)CCCc2nc3ccccc3s2)CC1 returned MRP1 act -1.
Nc1nonc1NC(=O)CSc1ncccc1C(=O)O was read as ERa SRC1 pot 101, MRP1 act 0, ERa coact inh -2, ERb SRC1 inh 64* and MRP resist rev 17.
Screening CCc1nc2oc3cc(OC)ccc3c(=O)c2c(=O)n1-c1ccccc1 returned ERa SRC1 pot 102, MRP1 act -4, ERa coact inh 10, ERb SRC1 inh 6 and MRP resist rev -6.
Screening CCOC(=O)CC(=O)CSc1nc(C)cc(C)c1C#N returned ERa SRC1 pot 88, MRP1 act -1, ERa coact inh 7, ERb SRC1 inh -6 and MRP resist rev 3.
Cc1ccc(-n2[nH]c(C)c(C=Nc3ccc(S(=O)(=O)N4CCOCC4)cc3)c2=O)c(C)c1 was read as MRP1 act 0.
Screening CC(=O)/C(C#N)=C1\NC(=O)C(Cc2ccc(C)c(C)c2)S1 (centres undefined) returned ERa SRC1 pot 85, MRP1 act 8.8*, ERa coact inh 14, ERb SRC1 inh -5 and MRP resist rev 11.
`CCc1cc2c(=O)c(-c3ccc4c(c3)OCCO4)coc2cc1OC(=O)c1ccco1` gave ERa SRC1 pot 213*[fluorescence artefact?], MRP1 act -1, ERa coact inh 70*[fluorescence artefact?], ERb SRC1 inh 58*[fluorescence artefact?] and MRP resist rev -13.
COc1ccc(NC(=S)Nc2cccc(S(=O)(=O)N3CCCCC3)c2)cc1 was read as MRP1 act -2.
For O=C(Cn1cnc2sc(-c3ccccc3)cc2c1=O)NCc1ccccc1 the results were ERa SRC1 pot 216*, MRP1 act -2, ERa coact inh 59*[fluorescence artefact?], ERb SRC1 inh 63*[fluorescence artefact?] and MRP resist rev -25.
`COc1ccc(-c2csc(NC(=O)c3cc(-c4cccs4)nc4ccccc34)n2)c(OC)c1` gave MRP1 act 4.8*.
For O=C(Cn1cnc2sc(-c3ccccc3)cc2c1=O)NCc1ccco1 the results were ERa SRC1 pot 147, MRP1 act -4, ERa coact inh 66*[fluorescence artefact?], ERb SRC1 inh 46 and MRP resist rev -21.
COc1ccc(CN2CC(C(=O)NCCCN3CCCCCC3)CC2=O)cc1 (centres undefined) was read as ERa SRC1 pot 203*[fluorescence artefact?], MRP1 act 0, ERa coact inh 25, ERb SRC1 inh 22 and MRP resist rev 9.
For COc1cc(NS(=O)(=O)c2ccc(N/C=C(\C#N)c3nc4cc(Cl)ccc4o3)cc2)nc(OC)n1 the results were MRP1 act 4.9*.
`Cc1nn(-c2ccccc2)c(C)c1/C=N/NC(=O)c1ccccc1NS(=O)(=O)c1cccs1` gave MRP1 act 0.
